“And” between values parts separate entries of the source, which are not always exact repeats. Equal entries are not always repeated. Records with an inconclusive call do not appear. The source holds several records for some structures; these can differ, active in one and inactive in another. The source made the active and inactive calls. Rule for the calls, unless noted: active = hit-call score of the fitted dose curve at least 0.9, where 1 is the maximum; inactive = score below 0.9.
Key:
[1] = read-out: Human Leukocyte Antigen - DR isotype (HLADR), HLA-DRA (gene 3122); experiment: BSK_3C_HLADR: BioMAP Diversity Plus: 3C Assay for Human Leukocyte Antigen - DR isotype (HLADR) Biomarker Activity (AID 2283019); settings: primary human endothelial cells (HUVEC); actives raise or lower the signal;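 note: ELISA of cell-surface HLA-DR on HUVEC 24 h after dosing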
Summary of the method: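 HUVEC monoculture, HLA-DR measured by ELISA 24 h after chemical dosing. Fitted bidirectionally against DMSO baseline; parallel SRB staining assessed cytotoxicity, with 3C proliferation read by SRB at 48 h.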

[2] = read-out: Interleukin-8 (IL8), CXCL8 (gene 3576); experiment: BSK_3C_IL8: BioMAP Diversity Plus: 3C Assay for Interleukin-8 (IL8) Biomarker Activity (AID 2283020); settings: primary human endothelial cells (HUVEC); actives raise or lower the signal
Summary of the method: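 Primary human umbilical vein endothelial cells (3C system) were exposed to test chemical for 24 h, then IL-8 was quantified by ELISA. Responses were fitted bidirectionally against DMSO vehicle as baseline.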

[3] = read-out: Monokine induced gamma interferon (MIG), CXCL9 (gene 4283); experiment: BSK_3C_MIG: BioMAP Diversity Plus: 3C Assay for Monokine induced gamma interferon (MIG) Biomarker Activity (AID 2283021); settings: primary human endothelial cells (HUVEC); actives raise or lower the signal
Summary of the method: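 Primary human umbilical vein endothelial cells in the 3C system were exposed to chemical for 24 h, after which MIG was quantified by ELISA. Activity was fitted bidirectionally against DMSO as negative control and baseline.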

[4] = BSK_3C_SRB: Viability Assessment in the BioMAP Diversity Plus: 3C Assay (AID 2283023); settings: primary human endothelial cells (HUVEC);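 note: fitted both ways against DMSO so a hit may be signal rise or drop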
Summary of the method: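 Human umbilical vein endothelial cells in the 3C system, treated 24 h. Total protein measured by 0.1% sulforhodamine B staining after 10% TCA fixation, read at 560 nm; bidirectional fit versus DMSO.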

[5] = BSK_3C_Vis: BioMAP Diversity Plus: 3C Assay for Morphology Visualization (AID 2283025); settings: primary human endothelial cells (HUVEC);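 note: fitted both ways so gain or loss versus DMSO counts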
Summary of the method: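 Human umbilical vein endothelial cells in the 3C system were imaged by light microscopy 24 h after chemical dosing to record cell morphology. Activity was fitted bidirectionally against DMSO as negative control and baseline; the endpoint serves as a background control.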

[6] = read-out: Pselectin, SELP (gene 6403); experiment: BSK_4H_Pselectin: BioMAP Diversity Plus: 4H Assay for Pselectin Biomarker Activity (AID 2283026); settings: primary human endothelial cells (HUVEC); actives raise or lower the signal
Summary of the method: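 Primary human umbilical vein endothelial cells were exposed to test chemical for 24 h, then cell-surface P-selectin was quantified by ELISA. Activity was fitted bidirectionally against DMSO as negative control and baseline.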

[7] = BSK_4H_SRB: Viability Assessment in the BioMAP Diversity Plus: 4H Assay (AID 2283027); settings: primary human endothelial cells (HUVEC);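 note: cells exposed to compound for 24 h before staining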
Summary of the method: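 Absorbance at 560 nm of SRB-stained total protein served as the viability read-out in confluent primary human umbilical vein endothelium 24 h after chemical treatment. Curves were fitted bidirectionally against DMSO as negative control.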

[8] = BSK_BE3C_SRB: Viability Assessment in the BioMAP Diversity Plus: BE3C Assay (AID 2283028); settings: primary human bronchial epithelial cells
Summary of the method: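 Human bronchial epithelial primary cells in confluent culture, 24 h after chemical dosing; total protein by 0.1% SRB staining after 10% TCA fixation, read at 560 nm. Bidirectional fitting versus DMSO baseline.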

[9] = read-out: Urokinase-type plasminogen activator receptor (uPAR), PLAUR (gene 5329); experiment: BSK_4H_uPAR: BioMAP Diversity Plus: 4H Assay for Urokinase-type plasminogen activator receptor (uPAR) Biomarker Activity (AID 2283030); settings: primary human endothelial cells (HUVEC); actives raise or lower the signal
Summary of the method: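 Human umbilical vein endothelial cells in the 4H system, 24 h after chemical dosing. Cell-surface uPAR measured by ELISA, fitted in both directions versus DMSO; cytotoxicity checked by SRB total protein in parallel cultures.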

[10] = read-out: Vascular endothelial growth factor receptor 2 (Homo sapiens) (UniProt P35968); experiment: BSK_4H_VEGFRII: BioMAP Diversity Plus: 4H Assay for Vascular endothelial growth factor receptor 2 (VEGFR2) Biomarker Activity (AID 2283031); settings: primary human endothelial cells (HUVEC); actives raise or lower the signal
Summary of the method: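 Primary human umbilical vein endothelial cells (4H system), 24 h exposure; cell-surface VEGFR2 measured by ELISA. Bidirectional fitting versus DMSO; cytotoxicity checked in parallel by SRB total-protein staining.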

[11] = read-out: Human Leukocyte Antigen - DR isotype (HLADR), HLA-DRA (gene 3122); experiment: BSK_BE3C_HLADR: BioMAP Diversity Plus: BE3C Assay for Human Leukocyte Antigen - DR isotype (HLADR) Biomarker Activity (AID 2283032); settings: primary human bronchial epithelial cells; actives raise or lower the signal
Summary of the method: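 Human primary bronchial epithelial cells in the BE3C system were exposed to chemicals for 24 h, after which HLA-DR levels were quantified by ELISA. Activity was fitted bidirectionally, gain or loss of signal, against DMSO as negative control and baseline.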

[12] = read-out: Vascular cell adhesion molecule 1 (VCAM1), VCAM1 (gene 7412); experiment: BSK_4H_VCAM1: BioMAP Diversity Plus: 4H Assay for Vascular cell adhesion molecule 1 (VCAM1) Biomarker Activity (AID 2283033); settings: primary human endothelial cells (HUVEC); actives raise or lower the signal;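 note: cell-surface VCAM-1 protein measured by ELISA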
Summary of the method: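 Primary human umbilical vein endothelial cells were exposed to chemicals for 24 h, after which VCAM-1 was quantified by ELISA. Responses were fitted bidirectionally against DMSO as negative control and activity baseline.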

[13] = read-out: Interferon-gamma inducible Protein 10 (IP10), CXCL10 (gene 3627); experiment: BSK_BE3C_IP10: BioMAP Diversity Plus: BE3C Assay for Interferon-gamma inducible Protein 10 (IP10) Biomarker Activity (AID 2283034); settings: primary human bronchial epithelial cells; actives raise or lower the signal
Summary of the method: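 Human primary bronchial epithelial cells were exposed to chemicals for 24 hours, after which IP-10 levels were measured by ELISA. Data were fitted bidirectionally against DMSO, which served as the negative control and activity baseline.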

[14] = read-out: Monokine induced gamma interferon (MIG), CXCL9 (gene 4283); experiment: BSK_BE3C_MIG: BioMAP Diversity Plus: BE3C Assay for Monokine induced gamma interferon (MIG) Biomarker Activity (AID 2283035); settings: primary human bronchial epithelial cells; actives raise or lower the signal;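 note: MIG protein measured by ELISA in BE3C cultures after 24 h of dosing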
Summary of the method: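 MIG level was determined by ELISA after 24 h chemical treatment of primary human bronchial epithelial cells. Values were fitted bidirectionally with DMSO as the negative control and activity baseline.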

[15] = read-out: Transforming growth factor beta 1 (TGFb1), TGFB1 (gene 7040); experiment: BSK_BE3C_TGFb1: BioMAP Diversity Plus: BE3C Assay for Transforming growth factor beta 1 (TGFb1) Biomarker Activity (AID 2283036); settings: primary human bronchial epithelial cells; actives raise or lower the signal
Summary of the method: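 Human primary bronchial epithelial cells (BE3C system) were dosed with chemical and TGF-b1 levels measured by ELISA at 24 h. Activity was fitted bidirectionally relative to DMSO negative control as baseline.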

[16] = read-out: Plasminogen activator inhibitor-1 (PAI1), SERPINE1 (gene 5054); experiment: BSK_BE3C_PAI1: BioMAP Diversity Plus: BE3C Assay for Plasminogen activator inhibitor-1 (PAI1) Biomarker Activity (AID 2283037); settings: primary human bronchial epithelial cells; actives raise or lower the signal
Summary of the method: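 Human primary bronchial epithelial cells were exposed to chemical for 24 h, then PAI-1 was quantified by ELISA. Activity was fitted bidirectionally relative to the DMSO negative control baseline.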

[17] = read-out: urokinase plasminogen activator (uPA), PLAU (gene 5328); experiment: BSK_BE3C_uPA: BioMAP Diversity Plus: BE3C Assay for urokinase plasminogen activator (uPA) Biomarker Activity (AID 2283038); settings: primary human bronchial epithelial cells; actives raise or lower the signal
Summary of the method: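 Primary human bronchial epithelial cells, uPA measured by ELISA 24 h after dosing. Bidirectional change relative to DMSO; cytotoxicity checked in parallel cultures by sulforhodamine B total-protein staining.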

[18] = biological target: human Vitamin D Receptor (VDR), VDR (gene 7421) (UniProt P11473); experiment: ATG_VDR_TRANS: Attagene TRANS-FACTORIAL HepG2 Assay for human Vitamin D Receptor (VDR) (AID 2283022; active = hit-call score of the fitted dose curve at least 0.9, where 1 is the maximum)
Chain of human Vitamin D Receptor (VDR), VDR (gene 7421) (P11473 whole entry, looked up, the tested form may be a part): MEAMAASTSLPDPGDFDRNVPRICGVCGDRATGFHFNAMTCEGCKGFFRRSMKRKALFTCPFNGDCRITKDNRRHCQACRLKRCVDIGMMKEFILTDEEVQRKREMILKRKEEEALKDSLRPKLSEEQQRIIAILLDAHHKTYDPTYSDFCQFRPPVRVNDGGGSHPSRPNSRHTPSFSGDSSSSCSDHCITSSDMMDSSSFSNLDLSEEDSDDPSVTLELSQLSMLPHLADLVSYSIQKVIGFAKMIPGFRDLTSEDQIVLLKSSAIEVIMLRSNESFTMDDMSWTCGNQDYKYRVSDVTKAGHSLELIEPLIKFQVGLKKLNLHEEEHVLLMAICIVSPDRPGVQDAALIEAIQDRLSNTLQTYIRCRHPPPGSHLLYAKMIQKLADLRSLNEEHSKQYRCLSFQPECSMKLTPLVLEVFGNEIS
Summary of the method: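 HepG2 cells were transiently transfected with GAL4-UAS reporter units and a chimeric VDR-Gal4 construct, then dosed for 24 hours. Reporter mRNA was quantified by RT-PCR, fluorescent labeling, HpaI digestion and capillary electrophoresis; gain of signal analysed vs DMSO.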

[19] = read-out: Matrix Metallopeptidase 1 (MMP1), MMP1 (gene 4312); experiment: BSK_BE3C_MMP1: BioMAP Diversity Plus: BE3C Assay for Matrix Metallopeptidase 1 (MMP1) Biomarker Activity (AID 2283024); settings: primary human bronchial epithelial cells; actives raise or lower the signal
Summary of the method: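 Primary human bronchial epithelial cells were dosed with test chemicals, and MMP1 levels were measured by ELISA 24 h later. Data were fitted bidirectionally against DMSO as the negative control and activity baseline.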

[20] = read-out: Thrombomodulin, THBD (gene 7056); experiment: BSK_3C_Thrombomodulin: BioMAP Diversity Plus: 3C Assay for Thrombomodulin Biomarker Activity (AID 2283029); settings: primary human endothelial cells (HUVEC); actives raise or lower the signal
Summary of the method: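 Primary human umbilical vein endothelial cells (3C system) were exposed to chemical for 24 h, then thrombomodulin levels were measured by ELISA. Activity was fitted bidirectionally against the DMSO negative control as baseline.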

Measured: AC50

CCCCN(CCCC)N=O
inactive: [1] | [2] | [3] | [4] | [5] | [6] | [7] | [8] | [9] | [10] | [11] | [12] | [13] | [14] | [15] | [16] | [17]

COC(=O)C(F)(F)C(F)(F)OC(F)(C(F)(F)F)C(F)(F)OC(F)=C(F)F (centres undefined)
inactive: [1] | [2] | [3] | [18] | [7] | [8] | [9] | [10] | [11] | [12] | [13] | [14] | [16] | [17]
active: [19] 1.48 µM and 2.55 µM

O=C(O)C(F)(F)OC(F)(F)C(F)(F)OC(F)(F)F
inactive: [1] | [2] | [3] | [18] | [19] | [7] | [9] | [10] | [11] | [12] | [13] | [14] | [16] | [17]
active: [17] 1420 nM

CC(C)(C)OOC(C)(C)C
inactive: [1] | [2] | [3] | [4] | [19] | [5] | [6] | [7] | [8] | [20] | [9] | [10] | [11] | [12] | [13] | [14] | [15] | [16] | [17]

COCCOCCO
inactive: [1] | [2] | [3] | [4] | [5] | [7] | [8] | [20] | [9] | [10] | [11] | [12] | [13] | [14] | [15] | [16] | [17]

O=[N+]([O-])c1ccccc1
inactive: [1] | [2] | [3] | [4] | [19] | [5] | [6] | [7] | [9] | [11] | [12] | [13] | [14] | [15] | [16] | [17]

From PubChem BioAssay (EPA / NIEHS)
